Screens deposited in PubChem BioAssay by National Center for Advancing Translational Sciences (NCATS).
VACV mCherry inh – vaccinia inhibition (mCherry reporter); Potency, µM (series often up to 36.5 µM), actives largely listed as inhibitors; actives 0.63% (n = 310,000); AID 720579; Vaccinia virus mCherry reporter infection, fluorescence; calls by dose curve; tested in A549 cells; note: nearly all actives have a fitted effect of over 35% in size
HCMV antiviral – inhibitors of human cytomegalovirus; HFF cells, HCMV-luciferase reporter, 72 h; hits give low values; activity change, negative = inhibition, % at 57.5 µM; actives 4.5% (n = 410,000); in the data active = activity change below about -60%; inconclusive = no clear call, values can overlap the other calls; inactive = above about -39%
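Two compound doses tested in HFFs infected with HCMV-luciferase, MOI 1 PFU/cell, 72 h at 37C. Lysate luminescence read with OneGlo; data normalized against buffer-only and 10uM Salinomycin inhibitor controls.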
FBPA Giardia inh – Giardia lamblia aldolase inhibition; A8B2U2; purified Giardia FBPA; Potency, µM (top dose mostly 59.6 µM), usual class: inhibitors; actives 0.71% (n = 290,000); AID 2451; note: nearly all actives have a fitted effect of over 55% in size
Target sequence (A8B2U2 whole entry, looked up): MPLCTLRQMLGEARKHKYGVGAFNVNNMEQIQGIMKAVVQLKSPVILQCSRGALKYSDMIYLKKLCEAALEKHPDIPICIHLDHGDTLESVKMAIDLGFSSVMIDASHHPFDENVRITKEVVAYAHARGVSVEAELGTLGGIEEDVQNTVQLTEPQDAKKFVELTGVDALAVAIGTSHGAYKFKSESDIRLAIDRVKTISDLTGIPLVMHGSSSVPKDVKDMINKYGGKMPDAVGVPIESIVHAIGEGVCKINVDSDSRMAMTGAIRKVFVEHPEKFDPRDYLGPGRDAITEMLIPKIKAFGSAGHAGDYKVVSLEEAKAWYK
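Giardia FBPA (40 nM reagent) was preincubated 10 min at RT with compound (up to 57.5 uM final), then substrate plus GAPDH/TPI/NAD/arsenate coupling system with diaphorase/resazurin was added; resorufin fluorescence (525/598 nm) was read after 20 min.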
VACV Venus inh – vaccinia inhibition (Venus reporter); Vaccinia virus Venus reporter expression, fluorescence; Potency, µM (top dose mostly 36.5 µM), most hits filed as inhibitors; actives 0.46% (n = 330,000); calls by dose curve; tested in A549 cells; note: nearly all actives have a fitted effect of over 30% in size
HCV inh – inhibitors of hepatitis C virus infection | Potency, µM (doses to about 41.8 µM), most hits filed as inhibitors | Huh7.5.1 HCVcc-Cre infection, luciferase reporter, 44 h | actives 3.4% (n = 340,000)
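Cells seeded at 1,000/well and cultured 4 h, then compounds added followed by HCVcc-Cre virus (~0.5 moi). After 44 h further culture, luciferase substrate was added, plates held 15 min at room temperature, and luminescence read for 15 sec.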
FMDV inh – blocks foot and mouth disease virus; actives 1.2% (n = 410,000); Potency, µM (top dose mostly 57.9 µM), hits mostly inhibitors; AID 1159524; FMDV antiviral cell-based qHTS; calls by dose curve; tested in HEK293T cells; note: read-out not given here; nearly all actives have a fitted effect of over 45% in size
Large screens that a line does not name were inactive; ! = not confirmed by another sample. Only some compounds are listed: those with a hit (about 7.5% of all), similar ones and a draw of the others. Unless noted, calls come from the whole dose curve; as a rule, active = well fitted curve in the direction sought with a large enough effect; inconclusive = small, poorly fitted or top-dose-only effect, or another doubt; inactive = no such curve, though single readings can be large; an effect the other way counts as inactive or inconclusive.

Cc1ccc(CNC(=O)O[C@H]2CC[C@@]34CCCN3C(=O)CCC[C@H]4[C@H]2Cc2ccccc2)cc1	none (no result: VACV mCherry inh, FBPA Giardia inh, VACV Venus inh, HCV inh, FMDV inh)
Cc1nn(C(=O)c2ccccc2)c(C)c1Sc1ccc(Cl)cc1	HCMV antiviral -74, FMDV inh 28µM (no result: FBPA Giardia inh, HCV inh)
COc1cc2nc(CN(C)Cc3nc4ccccc4c(=O)[nH]3)[nH]c(=O)c2cc1OC	FBPA Giardia inh inconclusive (no result: VACV mCherry inh, VACV Venus inh)
O=[N+]([O-])c1c(NCCCO)cc(Sc2ccc(Cl)cc2)c2nonc12	FBPA Giardia inh inconclusive, HCV inh inconclusive, FMDV inh 25µM
COc1cc(-c2nnc(NC(=O)CCS(=O)(=O)c3ccccc3)o2)cc(OC)c1OC	VACV mCherry inh 3.5µM, VACV Venus inh 5.6µM (no result: FBPA Giardia inh)
CCN(C(=O)CN1CCC(C(=O)OC)CC1)c1c(N)n(Cc2ccccc2)c(=O)[nH]c1=O	none (no result: VACV mCherry inh, FBPA Giardia inh, VACV Venus inh)
CCOC(=O)[C@]12Cc3cc(OC)ccc3[C@H]1N(Cc1ccccc1)C(=O)c1cc(F)c(F)cc12	none (no result: FBPA Giardia inh)
CCCCCCSc1cc(-c2nc3ccc(C)cn3c2NCc2ccccc2)ccc1OC	FMDV inh 40µM! (no result: FBPA Giardia inh)
CN1CCN(C(=O)C2CCN(S(=O)(=O)c3ccc4c(c3)oc(=O)n4C)CC2)CC1	none
CCCn1c(N)c(C(=O)COC(=O)/C=C/c2ccc(OC(F)F)c(OC)c2)c(=O)[nH]c1=O	HCV inh inconclusive, FMDV inh inconclusive (no result: FBPA Giardia inh)
CCOC(=O)c1cc([N+](=O)[O-])c([N+](=O)[O-])cc1NC(C)=O	HCMV antiviral -100, HCV inh inconclusive, FMDV inh inconclusive
COc1cc(NC(=O)C2=C(N3CCOCC3)/C(=C\c3ccc(Br)cc3)CC2)cc(OC)c1OC	FMDV inh inconclusive
COc1ccc(CC(=O)NC2CC(=O)N(c3cccc(F)c3)C2)cc1OC (stereo not given)	none (no result: FBPA Giardia inh, HCV inh)
Cn1c(=O)oc2cc(S(=O)(=O)N3CCC(C(=O)N4CC=C(c5ccccc5)CC4)CC3)ccc21	HCMV antiviral -73
O=C(c1ccccc1)c1cc2c(cc1[N+](=O)[O-])OCCO2	none (no result: VACV mCherry inh, VACV Venus inh)
O=c1c2ccccc2nc(/C=C/c2ccccc2O)n1-c1ccc(Br)cc1	HCMV antiviral -63, VACV Venus inh inconclusive, FMDV inh inconclusive (no result: FBPA Giardia inh, HCV inh)
CC(C)N1CCC1(C)C(=O)Nc1cccc2ccccc12 (stereo not given)	FMDV inh 22µM (no result: FBPA Giardia inh, HCV inh)
CC(C(=O)Nc1ccc(O)cc1)c1cccc(C(=O)c2ccccc2)c1 (stereo not given)	HCMV antiviral -63, HCV inh 13µM, FMDV inh inconclusive
CC(=O)Nc1ccc2c(c1)C(=O)c1ccccc1C2=O	HCV inh 10µM
CN1C/C(=C/c2ccccc2[N+](=O)[O-])C(=O)/C(=C\c2ccccc2[N+](=O)[O-])C1	VACV mCherry inh inconclusive, HCV inh inconclusive, FMDV inh 18µM (no result: FBPA Giardia inh)
CC(CO)Nc1nc(SCc2ccccc2)nc2sc3c(c12)CCC3 (stereo not given)	HCMV antiviral inconclusive, HCV inh 12.6µM (no result: VACV mCherry inh, VACV Venus inh)
Cc1cccc(N2CCN(S(=O)(=O)c3ccc(-c4ccc(=O)[nH]n4)o3)CC2)c1C	HCMV antiviral -63 (no result: VACV mCherry inh, VACV Venus inh)
O=[N+]([O-])c1ccc(NS(=O)(=O)c2ccc(Cl)c(Cl)c2)cc1	HCMV antiviral -64 (no result: FBPA Giardia inh, HCV inh)
COc1cc(/C=C/C(=O)O)ccc1OS(=O)(=O)c1cc(C)ccc1C	none
O=C(Nc1cccc(Cl)c1)c1ccc2c(=O)n3c(nc2c1)CCCCC3	VACV mCherry inh inconclusive, HCV inh 8.9µM
CC(=O)N(C)c1cc([N+](=O)[O-])ccc1OCc1ccccc1	none (no result: FBPA Giardia inh)
Cc1cc(C(=O)NC2CCCc3c2cnn3-c2cccc(C)c2C)n(C)n1 (stereo not given)	HCV inh 0.32µM, FMDV inh inconclusive (no result: VACV mCherry inh, VACV Venus inh)
CC1CCN(S(=O)(=O)c2cc(C(=O)N3CCN(c4cccc(Cl)c4)CC3)n(C)c2)CC1	HCMV antiviral inconclusive, FMDV inh inconclusive (no result: FBPA Giardia inh, HCV inh)
CC(=O)c1cccc(NC(=O)c2c(-c3c(F)cccc3Cl)noc2C)c1	none (no result: FBPA Giardia inh)
COc1cc(-c2ccc(Nc3ccccc3C(=O)O)c(OC)c2)ccc1Nc1ccccc1C(=O)O	HCMV antiviral -68, FBPA Giardia inh inconclusive
CCc1nc(SCC(=O)N2CCN(c3ccccc3)CC2)c2oc3ccccc3c2n1	HCV inh 10µM, FMDV inh inconclusive (no result: VACV mCherry inh, VACV Venus inh)
CC(=O)c1ccc(-c2nc3c4ccccc4ccn3c2C(C)=O)o1	HCMV antiviral -65
CCN1/C(=C/c2ccc3ccccc3[n+]2CCCS(=O)(=O)[O-])C=Cc2cc(C)ccc21	FMDV inh inconclusive
Cc1ccc(NC(=O)c2c(NC(=O)C(F)(F)F)sc3c2CCCCC3)cc1	VACV mCherry inh inconclusive, HCMV antiviral -100, VACV Venus inh inconclusive, FMDV inh inconclusive (no result: FBPA Giardia inh, HCV inh)
